Inconclusive results are not listed. The source made the active and inactive calls. Unless noted, calls follow the shape of the dose curve; as a rule, active = well fitted curve in the direction sought with a large enough effect; inconclusive = small, poorly fitted or top-dose-only effect, or another doubt; inactive = no such curve, though single readings can be large; an effect the other way counts as inactive or inconclusive.
Tests used:
[1] = Primary qHTS for small molecule stabilizers of the endoplasmic reticulum resident proteome: Secreted ER Calcium Modulated Protein (SERCaMP) assay (AID 1508630); also: potency is read from the fitted curve at half-maximal effect; as to activity change, negative = inhibition: % is scaled to controls: 0 for no effect and ±100 for the full control effect
Procedure, shortened: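 GLuc-SERCaMP-expressing SH-SY5Y cells, pretreated 16 h with compound, are challenged with thapsigargin to empty ER calcium stores; after 4 h, coelenterazine is added directly to the medium and luminescence is imaged.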

[2] = A High-Content qHTS Against Drug Library for the Identification of Small Molecules that Inhibit DYT1 Early Onset Primary Dystonia-Associated Cell Pathology (AID 1645839; calls by dose curve)
Procedure, shortened: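 In this high-content image screen, delE TorsinA mislocalization in inducible Flp-In 293 cells is scored as %pathology, with cell count serving as the counterscreen. Compound exposure lasts 48 h under tetracycline induction in reduced-serum medium.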

[3] = target: Cytochrome P450 2D6 (Homo sapiens) (UniProt P10635); test: Cytochrome P450 family 2 subfamily D member 6 (CYP2D6) small molecule antagonists: luciferase biochemical (cell-free) qHTS assay (AID 1645840; active = well fitted curve in the direction sought with a large enough effect in the repeat runs; an effect the other way counts as inactive or inconclusive; also: nearly all actives have a fitted effect of over 55% in size; also: potency is read from the fitted curve at half-maximal effect; as to activity change, negative = inhibition: % is scaled to controls: 0 for no effect and ±100 for the full control effect)
Procedure, shortened: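 P450-Glo luminescent screen: recombinant CYP2D6 enzyme–proluciferin substrate mix preincubated with compound 10 min at room temperature, then NADPH regeneration added for 1 h at room temperature. Detection reagent added for 20 min; luciferin light read as relative luminescence units.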

[4] = target: Cytochrome P450 2C9 (Homo sapiens) (UniProt P11712); test: Cytochrome P450 family 2 subfamily C member 9 (CYP2C9) small molecule antagonists: luciferase biochemical (cell-free) qHTS assay (AID 1645842; active = well fitted curve in the direction sought with a large enough effect in the repeat runs; an effect the other way counts as inactive or inconclusive; also: nearly all actives have a fitted effect of over 55% in size; also: potency is read from the fitted curve at half-maximal effect)
Procedure, shortened: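 Luminescence, after 20 min with luciferin detection reagent, reflected CYP2C9 turnover during a 1 h NADPH-driven reaction at 37C. Enzyme-substrate mix contained 0.4% bovine serum albumin and was preincubated with compound 10 min at room temperature.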

Papain (Carica papaya) = Papain (Carica papaya) (UniProt P00784); test: Primary qHTS assay for inhibitors of the protease papain (AID 1645873);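 also: papain turnover of Z-FR-AMC read as the AMC fluorescence gain over 10 min; % is scaled to controls: 0 for no effect and ±100 for the full control effect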
[5] = Primary qHTS for inhibitors of nuclear receptor binding SET domain protein 2 (NSD2) in an isogenic RCH-ACV NSD2 p.E1099K mutant (9B) (AID 1645876); also: nearly all actives have a fitted effect of over 70% in size; also: potency is read from the fitted curve at half-maximal effect
[6] = Primary qHTS for inhibitors of nuclear receptor binding SET domain protein 2 (NSD2) in an RCH-ACV wild type WT cells (2C) (AID 1645877); also: nearly all actives have a fitted effect of over 70% in size; also: potency is read from the fitted curve at half-maximal effect
[7] = target: Cytochrome P450 3A4 (Homo sapiens) (UniProt P08684); test: Cytochrome P450 family 3 subfamily A member 4 (CYP3A4) small molecule antagonists: luciferase qHTS assay (AID 1645841; active = well fitted curve in the direction sought with a large enough effect in the repeat runs; an effect the other way counts as inactive or inconclusive; also: nearly all actives have a fitted effect of over 45% in size)
Procedure, shortened: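 Luminescent CYP3A4 activity readout: compounds plus enzyme-substrate mix 10 min at room temperature, reaction started with NADPH regenerating system for 1 h, stopped with detection reagent, read after 20 min. Ketoconazole served as control.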

[8] = Cytotoxicity counterscreen for inhibitors of SARS-CoV-2 cell entry (AID 1645845; calls by dose curve; also: nearly all actives have a fitted effect of over 50% in size)
Procedure, shortened: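 48 h compound treatment (after 1 h preincubation), HEK293-ACE2 cells, 37 C/5% CO2; ATP luminescence endpoint; normalized to cell wells and media blanks.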

[9] = Primary qHTS to identify inhibitors of SARS-CoV-2 cell entry (AID 1645846; calls by dose curve; also: nearly all actives have a fitted effect of over 45% in size); conditions: activity change, negative = inhibition: at 57.1 µM (top of the series) unless noted
Procedure, shortened: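 Data are normalized to wells receiving SARS-CoV-2-S pseudoparticles and those given bald particles. Entry signal was luciferase luminescence in stable hACE2 Expi293F cells, 48 hr post-infection, after 1 hr compound pretreatment.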

[10] = target: Catechol O-methyltransferase (Homo sapiens) (UniProt P21964); test: Confirmatory Screen for Target Class Profiling of Small Molecule Inhibitors of Methyltransferases (AID 1745852); conditions: MTase-Glo luminescence, SAH detection, recombinant enzyme; measured here: COMT max response; stronger effect = lower value
[11] = target: Guanidinoacetate N-methyltransferase (Homo sapiens) (UniProt Q14353); test: as above; conditions: MTase-Glo luminescence, SAH detection, recombinant enzyme; at 57.3 µM (top of the series)
[12] = target: Nicotinamide N-methyltransferase (Homo sapiens) (UniProt P40261); test: as above; conditions: MTase-Glo luminescence, SAH detection, recombinant enzyme; measured here: NNMT max response; stronger effect = lower value
[13] = target: Phenylethanolamine N-methyltransferase (Homo sapiens) (UniProt P11086); test: as above; conditions: MTase-Glo luminescence, SAH detection, recombinant enzyme; measured here: PNMT max response; stronger effect = lower value
[14] = Cell Viability qHTS for small molecule stabilizers of the endoplasmic reticulum resident proteome (AID 1508629); conditions: cell viability counter-screen, 100 nM thapsigargin for final 4 h;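 also: human SH-SY5Y neuroblastoma cells carrying the GLuc-SERCaMP reporter; compound exposure about 46 h in total before the viability read; % is scaled to controls: 0 for no effect and ±100 for the full control effect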
[15] = target: Rap guanine nucleotide exchange factor 3 (Homo sapiens) (UniProt O95398); test: Confirmatory qHTS for antagonist of cAMP-regulated guanine nucleotide exchange factor 3 (EPAC1) (AID 1645880);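 also: plate controls were DMSO only for no effect and full effect of the ATA control for full effect; nearly all actives have a fitted effect of over 55% in size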
Procedure, shortened: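 Nucleotide exchange uses 100 nM EPAC1, 250 nM RAP1B-BODIPY-GDP and 50 uM GDP, with compounds in a concentration-titration series. After 5 min at room temperature, fluorescence (480 nm ex/540 nm em) is read every 5 min for 30 min. Data are normalized to control ATA and DMSO.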

[16] = target: Rap guanine nucleotide exchange factor 3 (Homo sapiens) (UniProt O95398); test: Confirmatory qHTS for agonist of cAMP-regulated guanine nucleotide exchange factor 3 (EPAC1) (AID 1645881);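 also: EPAC1 catalysed release of BODIPY-GDP from Rap1B seen as fluorescence loss; 100% = effect of cAMP agonist control; nearly all actives have a fitted effect of over 75% in size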
[17] = target: Rap guanine nucleotide exchange factor 4 (Homo sapiens) (UniProt Q8WZA2); test: Confirmatory qHTS for agonist of cAMP-regulated guanine nucleotide exchange factor 4 (EPAC2) (AID 1645884);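 also: nucleotide exchange releases bodipy-GDP from Rap1 and this lowers its fluorescence; % is scaled to controls: 0 for no effect and ±100 for the full control effect; nearly all actives have a fitted effect of over 65% in size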
[18] = target: N-terminal Xaa-Pro-Lys N-methyltransferase 1 (Homo sapiens) (UniProt Q9BV86); test: Confirmatory qHTS for Inhibitors of N-terminal methyltransferase 1 (NTMT1): MTaseGlo Assay (AID 1645874);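 also: luminescence from SAH made as NTMT1 methylates SPKRIA peptide using SAM; 0% = DMSO control and -100% = no-enzyme control; nearly all actives have a fitted effect of over 65% in size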
Procedure, shortened: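 qHTS format: NTMT1 125 nM, SAM 100 uM, peptide SPKRIA 1 uM final; 15 min compound preincubation, 30 min reaction at room temperature. MTase-Glo luminescence.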

Cytochrome P450 2C9 (Homo sapiens), sequence (P11712 whole entry, looked up): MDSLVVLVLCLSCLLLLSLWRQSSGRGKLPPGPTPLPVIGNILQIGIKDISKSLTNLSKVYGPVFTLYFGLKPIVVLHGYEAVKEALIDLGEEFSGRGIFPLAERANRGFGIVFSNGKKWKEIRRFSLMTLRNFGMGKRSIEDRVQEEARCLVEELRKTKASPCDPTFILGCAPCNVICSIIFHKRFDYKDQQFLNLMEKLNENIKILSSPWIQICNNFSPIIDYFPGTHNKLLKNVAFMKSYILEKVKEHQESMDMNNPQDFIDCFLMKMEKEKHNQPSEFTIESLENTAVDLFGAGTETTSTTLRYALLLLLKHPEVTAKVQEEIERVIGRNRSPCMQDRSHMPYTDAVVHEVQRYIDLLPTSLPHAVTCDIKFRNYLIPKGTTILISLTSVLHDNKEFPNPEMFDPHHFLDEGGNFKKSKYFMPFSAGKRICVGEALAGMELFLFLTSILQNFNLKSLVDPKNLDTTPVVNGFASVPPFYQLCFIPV
Cytochrome P450 2D6 (Homo sapiens), sequence (P10635 whole entry, looked up): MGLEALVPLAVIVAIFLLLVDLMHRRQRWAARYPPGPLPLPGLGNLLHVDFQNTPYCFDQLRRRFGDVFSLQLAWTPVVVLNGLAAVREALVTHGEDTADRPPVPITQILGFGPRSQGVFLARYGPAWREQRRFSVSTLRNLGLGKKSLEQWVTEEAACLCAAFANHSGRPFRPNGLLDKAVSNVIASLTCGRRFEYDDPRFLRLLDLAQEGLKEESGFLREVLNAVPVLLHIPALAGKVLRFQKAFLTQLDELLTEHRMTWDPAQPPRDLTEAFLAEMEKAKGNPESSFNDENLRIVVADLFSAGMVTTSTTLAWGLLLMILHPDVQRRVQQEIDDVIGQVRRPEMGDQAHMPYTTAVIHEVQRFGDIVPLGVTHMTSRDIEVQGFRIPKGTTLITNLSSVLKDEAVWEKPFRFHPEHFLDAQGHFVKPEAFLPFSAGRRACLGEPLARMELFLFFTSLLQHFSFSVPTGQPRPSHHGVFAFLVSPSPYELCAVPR
Papain (Carica papaya), sequence (P00784 whole entry, looked up, the tested form may be a part): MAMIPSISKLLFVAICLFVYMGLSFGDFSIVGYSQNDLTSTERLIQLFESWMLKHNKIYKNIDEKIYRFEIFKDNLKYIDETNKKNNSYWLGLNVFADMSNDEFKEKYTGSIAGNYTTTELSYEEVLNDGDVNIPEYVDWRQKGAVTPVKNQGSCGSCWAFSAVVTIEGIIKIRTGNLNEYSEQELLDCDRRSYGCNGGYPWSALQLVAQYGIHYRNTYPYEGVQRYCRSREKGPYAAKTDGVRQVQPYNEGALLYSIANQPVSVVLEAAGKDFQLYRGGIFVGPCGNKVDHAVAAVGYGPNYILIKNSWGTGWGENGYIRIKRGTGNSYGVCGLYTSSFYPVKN
Rap guanine nucleotide exchange factor 3 (Homo sapiens), sequence (O95398 whole entry, looked up): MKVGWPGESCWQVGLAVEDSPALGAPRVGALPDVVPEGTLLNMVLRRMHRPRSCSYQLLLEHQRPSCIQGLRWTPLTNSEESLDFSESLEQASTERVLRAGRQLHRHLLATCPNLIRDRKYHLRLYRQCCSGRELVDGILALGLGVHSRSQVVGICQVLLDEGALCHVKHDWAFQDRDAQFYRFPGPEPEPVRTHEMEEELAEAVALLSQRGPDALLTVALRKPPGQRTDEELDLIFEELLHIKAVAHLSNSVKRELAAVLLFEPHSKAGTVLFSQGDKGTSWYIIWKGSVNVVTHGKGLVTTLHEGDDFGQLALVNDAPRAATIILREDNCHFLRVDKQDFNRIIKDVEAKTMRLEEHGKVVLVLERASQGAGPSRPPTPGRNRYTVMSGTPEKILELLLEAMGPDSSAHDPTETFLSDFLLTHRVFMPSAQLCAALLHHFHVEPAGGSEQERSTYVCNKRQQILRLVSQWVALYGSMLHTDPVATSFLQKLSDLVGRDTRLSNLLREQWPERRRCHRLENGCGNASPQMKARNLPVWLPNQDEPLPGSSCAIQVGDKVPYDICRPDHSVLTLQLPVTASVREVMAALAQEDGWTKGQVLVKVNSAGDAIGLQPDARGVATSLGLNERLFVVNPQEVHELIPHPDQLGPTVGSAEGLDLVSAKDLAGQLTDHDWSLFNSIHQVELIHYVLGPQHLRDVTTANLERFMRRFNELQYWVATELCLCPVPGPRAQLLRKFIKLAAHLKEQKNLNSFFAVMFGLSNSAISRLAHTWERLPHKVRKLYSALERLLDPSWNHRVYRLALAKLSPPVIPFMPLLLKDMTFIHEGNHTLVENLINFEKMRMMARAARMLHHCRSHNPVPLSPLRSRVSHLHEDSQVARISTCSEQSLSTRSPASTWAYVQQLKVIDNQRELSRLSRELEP
Cytochrome P450 3A4 (Homo sapiens), sequence (P08684 whole entry, looked up): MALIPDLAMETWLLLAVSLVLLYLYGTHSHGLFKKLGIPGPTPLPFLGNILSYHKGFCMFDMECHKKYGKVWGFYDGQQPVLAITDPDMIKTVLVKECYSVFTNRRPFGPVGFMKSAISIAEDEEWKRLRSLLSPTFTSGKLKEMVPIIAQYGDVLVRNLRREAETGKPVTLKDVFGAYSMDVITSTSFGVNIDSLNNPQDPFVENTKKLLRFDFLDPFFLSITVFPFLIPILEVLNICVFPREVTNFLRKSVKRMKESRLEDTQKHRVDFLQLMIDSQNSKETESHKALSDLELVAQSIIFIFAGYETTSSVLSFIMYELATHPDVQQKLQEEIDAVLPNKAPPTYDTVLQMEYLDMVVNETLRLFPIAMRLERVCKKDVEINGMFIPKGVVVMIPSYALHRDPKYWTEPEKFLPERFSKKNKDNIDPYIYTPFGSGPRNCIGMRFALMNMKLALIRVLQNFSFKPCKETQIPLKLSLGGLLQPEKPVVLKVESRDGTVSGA
Rap guanine nucleotide exchange factor 4 (Homo sapiens), sequence (Q8WZA2 whole entry, looked up): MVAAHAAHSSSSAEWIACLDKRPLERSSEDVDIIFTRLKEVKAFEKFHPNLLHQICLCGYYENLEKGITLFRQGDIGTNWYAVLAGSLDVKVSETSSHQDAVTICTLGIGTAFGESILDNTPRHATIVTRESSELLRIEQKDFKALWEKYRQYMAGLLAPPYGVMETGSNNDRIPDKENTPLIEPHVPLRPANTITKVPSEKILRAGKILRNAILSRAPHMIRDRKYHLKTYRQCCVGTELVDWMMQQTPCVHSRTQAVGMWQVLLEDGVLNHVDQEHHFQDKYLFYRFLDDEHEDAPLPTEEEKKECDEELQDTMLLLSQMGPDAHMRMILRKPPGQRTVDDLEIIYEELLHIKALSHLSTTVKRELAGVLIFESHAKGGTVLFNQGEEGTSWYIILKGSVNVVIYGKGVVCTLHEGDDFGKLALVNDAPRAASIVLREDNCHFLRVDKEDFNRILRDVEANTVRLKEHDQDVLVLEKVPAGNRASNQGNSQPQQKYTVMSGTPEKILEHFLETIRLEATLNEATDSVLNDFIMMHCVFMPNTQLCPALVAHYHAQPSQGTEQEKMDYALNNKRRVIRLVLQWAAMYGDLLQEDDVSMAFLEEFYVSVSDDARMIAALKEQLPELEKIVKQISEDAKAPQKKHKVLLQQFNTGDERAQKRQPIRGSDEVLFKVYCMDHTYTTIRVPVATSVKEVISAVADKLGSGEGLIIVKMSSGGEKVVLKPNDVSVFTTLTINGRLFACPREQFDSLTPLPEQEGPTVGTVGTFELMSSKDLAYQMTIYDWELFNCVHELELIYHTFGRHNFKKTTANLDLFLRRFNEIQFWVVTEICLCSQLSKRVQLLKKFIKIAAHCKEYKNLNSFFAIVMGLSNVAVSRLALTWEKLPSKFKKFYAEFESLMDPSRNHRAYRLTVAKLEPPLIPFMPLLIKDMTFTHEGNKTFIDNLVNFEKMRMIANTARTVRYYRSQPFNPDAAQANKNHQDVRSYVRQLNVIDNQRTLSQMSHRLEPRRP
Catechol O-methyltransferase (Homo sapiens), sequence (P21964 whole entry, looked up): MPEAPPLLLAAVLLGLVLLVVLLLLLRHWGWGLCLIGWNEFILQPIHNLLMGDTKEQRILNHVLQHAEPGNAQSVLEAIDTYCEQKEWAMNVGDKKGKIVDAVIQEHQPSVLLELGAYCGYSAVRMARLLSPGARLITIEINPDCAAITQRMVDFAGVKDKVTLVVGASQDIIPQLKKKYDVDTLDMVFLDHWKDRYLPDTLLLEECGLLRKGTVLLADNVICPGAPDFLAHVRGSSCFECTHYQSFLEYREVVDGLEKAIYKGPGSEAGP
Phenylethanolamine N-methyltransferase (Homo sapiens), sequence (P11086 whole entry, looked up): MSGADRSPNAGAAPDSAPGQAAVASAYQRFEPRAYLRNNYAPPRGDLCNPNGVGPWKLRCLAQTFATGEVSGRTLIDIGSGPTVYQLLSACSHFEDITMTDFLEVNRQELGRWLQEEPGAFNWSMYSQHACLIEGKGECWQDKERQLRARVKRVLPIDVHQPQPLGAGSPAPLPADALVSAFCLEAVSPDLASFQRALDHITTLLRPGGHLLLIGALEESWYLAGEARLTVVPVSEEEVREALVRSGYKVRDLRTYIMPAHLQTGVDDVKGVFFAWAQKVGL
Nicotinamide N-methyltransferase (Homo sapiens), sequence (P40261 whole entry, looked up): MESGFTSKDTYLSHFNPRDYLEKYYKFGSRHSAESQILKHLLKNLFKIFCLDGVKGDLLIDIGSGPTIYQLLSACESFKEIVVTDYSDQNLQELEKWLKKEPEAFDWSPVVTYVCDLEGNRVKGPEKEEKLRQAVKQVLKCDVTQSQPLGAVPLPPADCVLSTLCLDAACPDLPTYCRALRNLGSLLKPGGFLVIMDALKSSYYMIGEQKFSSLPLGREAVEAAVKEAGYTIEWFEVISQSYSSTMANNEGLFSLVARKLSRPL
N-terminal Xaa-Pro-Lys N-methyltransferase 1 (Homo sapiens), sequence (Q9BV86 whole entry, looked up): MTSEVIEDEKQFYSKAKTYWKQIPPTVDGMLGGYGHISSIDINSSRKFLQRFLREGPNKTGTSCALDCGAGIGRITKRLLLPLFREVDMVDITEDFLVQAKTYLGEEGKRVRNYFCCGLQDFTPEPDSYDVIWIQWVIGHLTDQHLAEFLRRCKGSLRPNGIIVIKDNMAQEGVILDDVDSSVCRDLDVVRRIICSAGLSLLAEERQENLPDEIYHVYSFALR

O=c1[nH]oc2c1CCNC2
inactive: Potency [1] | outcome [2] | Potency [3] | Potency [4] | outcome (Papain (Carica papaya)) | Potency [5] | Potency [6]

COC(=O)C(Cl)C(=O)OC
inactive: Potency [1] | outcome [2] | Potency [3] | Potency [4] | Potency [5] | Potency [6]

O=P1(N(CCCl)CCCl)NCCCO1 (configuration not stated)
inactive: Potency [1] | outcome [2] | Potency [3] | Potency [7] | Potency [4] | Potency [8] | Potency [9] | outcome (Papain (Carica papaya)) | Potency [5] | Potency [6]

NCCc1ccc(O)cc1
-9.22%: activity [12]
-7.57%: activity [10]
active: Potency [3] 13.8 µM
inactive: Potency [1] | outcome [2] | Potency [4] | outcome (Papain (Carica papaya)) | Potency [5]
-8.79%: activity [13]
0.255%: activity change, negative = inhibition [11]

C#C[C@]1(O)CC[C@H]2[C@@H]3CCC4=CC(=O)CC[C@]4(C)[C@H]3CC[C@@]21C
inactive: Potency [1] | outcome [2] | Potency [3] | Potency [4]

COc1c2c(cc3c1OCO3)CCN(C)C2
inactive: max response [14] 7.99% | outcome [2] | Potency [4] | Potency [8] | Potency [5] | Potency [6]
active: Potency [3] 2.45 µM
-9.9%: activity change, negative = inhibition [9]

C[C@@H]1CC2=CC(=O)CC[C@@H]2[C@H]2CC[C@@]3(C)[C@@H](CC[C@]3(C)O)[C@@H]21
inactive: Potency [1] | outcome [2] | Potency [3] | Potency [4]

O=C1CN=C(c2ccccc2)c2cc([N+](=O)[O-])ccc2N1
inactive: Potency [1] | outcome [2] | Potency [3] | Potency [5]

CCN[C@H](C)Cc1cccc(C(F)(F)F)c1
inactive: Potency [1] | outcome [2] | Potency [4] | Potency [5]
active: Potency [3] 3.16 µM

CCC1(c2ccc(N)cc2)CCC(=O)NC1=O (configuration not stated)
inactive: Potency [1] | outcome [2] | Potency [3] | Potency [4] | Potency [8] | Potency [9] | outcome (Papain (Carica papaya)) | Potency [5] | Potency [6]

C[C@]12Cc3cn[nH]c3C[C@@H]1CC[C@@H]1[C@@H]2CC[C@@]2(C)[C@H]1CC[C@]2(C)O
-13.6%: activity change, negative = inhibition [9]
inactive: Potency [1] | outcome [2] | Potency [8] | Potency [6]
active: Potency [3] 1.95 µM | Potency [4] 0.692 µM

CC(C)N(CCC(C(N)=O)(c1ccccc1)c1ccccn1)C(C)C (configuration not stated)
inactive: Potency [1] | outcome [2] | Potency [4] | Potency [8] | outcome (Papain (Carica papaya)) | Potency [5] | Potency [6]

[N-]=[N+]=CC(=O)OC[C@H](N)C(=O)O
inactive: Potency [1] | outcome [2] | Potency [4] | Potency [5] | Potency [6]

O=C1c2ccccc2C(=O)C1C(=O)C(c1ccccc1)c1ccccc1
active: Potency [4] 0.384 µM
inactive: Potency [1] | outcome [2] | outcome [15] | outcome [16] | outcome [17]

C[C@@H](N)[C@@H](O)c1ccccc1
inactive: Potency [1] | outcome [2] | Potency [4] | Potency [8] | Potency [9] | Potency [5] | Potency [6]

CCN(CC)CCc1c[nH]c2ccccc12
inactive: Potency [1] | Potency [7] | Potency [4]

O=C1OC(CCN2CCCCC2)OC1(c1ccccc1)c1ccccc1 (configuration not stated)
active: Potency [3] 0.617 µM | Potency [5] 8.41 µM | Potency [6] 13.3 µM
inactive: Potency [1]

NC1=NC(=O)C(c2ccccc2)O1 (configuration not stated)
inactive: Potency [1] | outcome [2] | Potency [4] | Potency [5] | Potency [6]

CCCCCCCCCC(=O)O[C@H]1CC[C@H]2[C@@H]3CCC4=CC(=O)CC[C@@H]4[C@H]3CC[C@]12C
inactive: Potency [1] | outcome [2] | Potency [5] | Potency [6]
active: Potency [4] 12.3 µM

C[C@]12CC[C@H]3[C@@H](CCC4=CC(=O)CC[C@@H]43)[C@@H]1CC[C@@H]2OC(=O)CCc1ccco1
inactive: Potency [1] | outcome [2] | Potency [8] | Potency [9]
active: Potency [4] 15.5 µM | Potency [5] 23.7 µM

COc1cc(CCN)cc(OC)c1OC
inactive: Potency [1] | outcome [2] | Potency [4]
active: Potency [6] 41.8 µM

CN1CCC(O)(c2ccc(F)cc2)C(C(=O)c2ccc(F)cc2)C1 (configuration not stated)
inactive: Potency [1] | outcome [2] | Potency [4] | Potency [5] | Potency [6]

Nc1ccccc1
inactive: Potency [1] | outcome [2] | Potency [4] | Potency [8] | Potency [5] | Potency [6]

CCC(C)C(C)(COC(N)=O)COC(N)=O (configuration not stated)
-15.3%: activity change, negative = inhibition [9]
inactive: Potency [1] | outcome [2] | Potency [4] | Potency [8] | Potency [5] | Potency [6]

CCC1(c2ccccc2)C(=O)N(COC)C(=O)N(COC)C1=O
inactive: Potency [1] | outcome [2] | Potency [4] | Potency [5] | Potency [6]

CC(C)=CC1C(C(=O)OCN2C(=O)C3=C(CCCC3)C2=O)C1(C)C (configuration not stated)
inactive: Potency [1] | outcome [2] | Potency [5] | Potency [6]
active: Potency [4] 8.71 µM

C[C@]12CCC(=O)C=C1CC[C@@H]1[C@@H]2CC[C@@]2(C)[C@H]1CC[C@]2(C)O
active: Potency [5] 23.7 µM
inactive: Potency [1] | outcome [2] | Potency [4] | outcome [18]

O=C(CCCN1CCC2(CC1)C(=O)NCN2c1ccccc1)c1ccc(F)cc1
active: Potency [1] 1 µM
inactive: outcome [2] | Potency [4] | outcome (Papain (Carica papaya))

Cc1ncsc1CCCl
-22.5%: activity change, negative = inhibition [9]
inactive: Potency [1] | outcome [2] | Potency [4] | outcome (Papain (Carica papaya)) | Potency [5] | Potency [6]

COP(=S)(OC)Oc1ccc(SC)c(C)c1
inactive: Potency [1] | outcome [2] | Potency [8] | Potency [5] | Potency [6]
active: Potency [4] 3.89 µM

C[C@]12CC[C@H]3[C@@H](CCC4=CC(=O)CC[C@@H]43)[C@@H]1CC[C@@H]2OC(=O)CCC1CCCCC1
inactive: Potency [1] | outcome [2] | Potency [8]
active: Potency [4] 24.5 µM | Potency [5] 23.7 µM | Potency [6] 18.8 µM
